Screens as filed in PubChem BioAssay.
TDP1 cell noCPT: qHTS for Inhibitors of human tyrosyl-DNA phosphodiesterase 1 (TDP1): qHTS in cells in absence of CPT; AID 686978, 2013; DT40 Tdp1-/- hTDP1 cells, no CPT, ATP luminescence, 48 h; Potency, µM (highest dose often 46.2 µM), for the others: at the top dose activity change, negative = growth inhibition, actives largely listed as inhibitors; 15% of 420,000 active; further: potency means the concentration at half of the fitted maximal effect; nearly all actives have a fitted effect of over 55% in size
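A cellular qHTS used chicken DT40 cells lacking endogenous Tdp1 but carrying stably transfected human TDP1. Compounds were applied without camptothecin, and cell growth kinetics were judged by ATP-dependent luminescence after ≥48 hr.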
HT1080 IDH1KD tx: qHTS for induction of synthetic lethality in tumor cells producing 2HG: qHTS for the HT-1080-IDH1KD cell line | Potency, µM (doses to about 46.1 µM), without a hit: at the top dose activity, negative = toxicity, most hits filed as cytotoxic | HT-1080 IDH1 knockdown viability, ATP luminescence, 48 h | 2% of 360,000 active;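 further: potency means the concentration at half of the fitted maximal effect; 0% = DMSO wells and -100% = cell-free medium wells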
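IDH1KD HT-1080 cells, 750/well, RPMI + 5% FBS; compound pinned after 2 h settling; 48 h, 37 °C; CellTiter-Glo luminescence; % activity normalised to DMSO and no-cell wells; curves fitted, classed by r2 and efficacy.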
uPA surface inh: qHTS for Inhibitors of Cell Surface uPA Generation; cell surface uPA generation assay, qHTS; Potency, µM (series often up to 38.3 µM), inactives show top-dose activity change, negative = inhibition, actives largely listed as inhibitors; 0.31% of 330,000 active; active means well fitted inhibition curve with a large enough effect; inconclusive means small, poorly fitted or top-dose-only effect; inactive means no such curve, though single readings can be large or run the other way; tested in mouse RAW 264.7 cells; further: potency means the concentration at half of the fitted maximal effect; nearly all actives have a fitted effect of over 55% in size
IL-1B inflam inh: qHTS for Inhibitors of Inflammasome Signaling: IL-1-beta AlphaLISA Primary Screen; THP-1 LPS/ATP IL-1B secretion, AlphaLISA, 16 h; hits give low values; activity change, % at 57.5 µM; 4.7% of 360,000 active; in the data active means activity change below about -50%; inconclusive means mostly about -30% to -49%
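Secreted IL-1B measured by AlphaLISA bead assay after 16 h compound exposure of THP-1 cells; compounds (final up to 57.5 uM) added 1 h before LPS (250 ng/mL) and ATP (1.25 mM) stimulation; lower signal means less secretion.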
HT1080NT lethal: qHTS for induction of synthetic lethality in tumor cells producing 2HG: qHTS for the HT-1080-NT fibrosarcoma cell line. 1.6% of 360,000 active. HT-1080-NT fibrosarcoma viability, CellTiter-Glo ATP luminescence, 48 h. AID 686970, 2013. Potency, µM (top dose mostly 46.1 µM), for the others: top-dose activity, negative = less viability, hits mostly cytotoxic;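 further: NT is the 2HG producing partner of a matched IDH1 knockdown line; potency means the concentration at half of the fitted maximal effect; 0% = DMSO-treated cells and -100% = media-only wells without cells; nearly all actives have a fitted effect of over 55% in size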
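750 cells/well, RPMI + 5% FBS; 2 h settle, compound pin-transfer, 48 h at 37 degrees C. CellTiter-Glo 10 min RT, luminescence. Normalized to DMSO and media-only wells.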
DT40 TDP1 CPT: qHTS for Inhibitors of human tyrosyl-DNA phosphodiesterase 1 (TDP1): qHTS in cells in presence of CPT. 12% of 420,000 active. Potency, µM (titrated, usually from 46.2 µM), for inactives: at the highest dose activity change, negative = growth inhibition, usual class: inhibitors. chicken DT40 Tdp1-/-;hTDP1 cells + 20 nM CPT, ATP luminescence, 48 h; further: potency means the concentration at half of the fitted maximal effect; nearly all actives have a fitted effect of over 55% in size
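Chicken DT40 Tdp1-/- cells complemented with human TDP1, 400 cells/well, exposed to compounds plus 20 nM camptothecin for at least 48 h at 37 C; viability read as ATP content by CellTiter-Glo luminescence.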
* = called active by the depositor; u = inconclusive; x = not tested or not shown. Shown are actives, neighbours in structure and some others; about 19% of the full set was active somewhere. Unless noted, the call rests on the fitted dose curve; in most records, active means well fitted curve in the direction sought with a large enough effect; inconclusive means small, poorly fitted or top-dose-only effect, or another doubt; inactive means no such curve, though single readings can be large; an effect the other way counts as inactive or inconclusive. Unless noted, on the % scale 0 is the no-effect control and ±100 the full control effect.

SMILES	TDP1 cell noCPT	HT1080 IDH1KD tx	uPA surface inh	IL-1B inflam inh	HT1080NT lethal	DT40 TDP1 CPT
CCn1nnc2cc(C(=O)Nc3cccc(S(=O)(=O)N(C)C)c3)ccc21	-27%	15%	13%	-27	13%	-16%
Cc1cc(/C=N/NC(=O)Cn2c3ccccc3c(=O)c3ccccc32)c(C)n1-c1ccc(Cl)cc1	29µM*	u	0%	0	-16%	u
Brc1cc2c(cc1/C=N/Nc1nc3ccccc3s1)OCO2	u	2%	4%	7	4%	15µM*
CCC(C)n1nnc2c(=O)oc3ccccc3c21 (stereo not given)	-13%	-29%	x	-17	4%	-1%
COc1ccc2oc(-c3ccc(O)cc3)cc(=O)c2c1	27µM*	x	x	x	x	u
Cc1nc(N2CCN(Cc3ccc4c(c3)OCO4)CC2)c2oc3ccccc3c2n1	9.2µM*	u	-3%	u	u	7.3µM*
CCCC(=O)Nc1nc(C)c(-c2csc(Nc3ccc(Cl)cc3)n2)s1	u	-21%	-20%	-21	-21%	12µM*
Cc1c(C(=O)NCC2(c3ccccc3)CCOCC2)cnn1-c1nccc(-c2ccco2)n1	-23%	x	x	x	x	u
CCOC(=O)c1c2c(n(C)c1C)C(=O)C(=O)c1ccc(Br)cc1-2	2.1µM*	u	-2%	37	u	1.5µM*
Cn1c(N)c(S(=O)(=O)NCc2ccccc2Cl)c(=O)n(C)c1=O	-44%	-6%	-11%	-24	-7%	22%
COc1cccc(/C=N/NC(=O)c2nnn(-c3nonc3N)c2C(C)C)c1OCc1ccc(F)cc1	u	u	1%	-70*	-22%	u
O=C(Nc1cccc2ccccc12)c1ccc2sc([C@@H]3O[C@H](CO)[C@H](O)[C@H](O)[C@H]3O)nc2c1	-2%	-9%	x	-29	10%	1%
CN(CC(=O)Nc1ccccc1Cl)C(=O)COC(=O)c1ccc(Cl)nc1	-5%	3%	2%	9	0%	-3%
COc1ccc2[nH]cc(CCNC(=O)CCC3CCCCC3)c2c1	u	2%	-10%	3	5%	-21%
Cc1nn(CC(=O)c2ccc(Cl)cc2Cl)c(C)[n+]1N	-1%	2%	-5%	13	-1%	6%
CN1CCN(/N=C/c2ccc(N(c3ccccc3)c3ccccc3)cc2)CC1	u	-5%	3%	-51*	-13%	u
CCOC(=O)c1cccc(NC(=O)Nc2c(C)n(C)n(-c3ccccc3)c2=O)c1	-6%	x	x	x	x	0%
COC(=O)c1scc(-c2ccc(C)cc2)c1S(=O)(=O)N1CCN(c2ccc(C)cc2C)CC1	9.2µM*	x	x	x	x	15µM*
CCN(CC)c1ccc(NC(=O)CN2CCN(c3nc(C)cc(C)n3)CC2)cc1	16µM*	-21%	-6%	u	-26%	u
Cc1ccc(S(=O)(=O)c2nc(S(C)(=O)=O)sc2N2CCN(C)CC2)cc1	-4%	0%	-4%	u	-1%	-12%
COc1cc(C(=O)ON=C2C3CC4CC(C3)CC2C4)cc(OC)c1OC	-17%	-8%	u	0	-16%	u
CCn1c(SCC(N)=O)nnc1-c1cc2c(C)nn(-c3ccccc3)c2s1	29µM*	0%	-5%	16	-4%	u
O=C1C(Br)=Cc2cccc3cccc1c23	-6%	-1%	-13%	-75*	2%	10%
C[C@@H]1CCCCCCCCC(=O)OCCN1C(=O)OC(C)(C)C	u	23%	4%	21	15%	16µM*
CC(=O)Nc1cccc(NC(C)=C(C#N)C#N)c1	-5%	12%	4%	10	17%	0%
SMILES	TDP1 cell noCPT	HT1080 IDH1KD tx	uPA surface inh	IL-1B inflam inh	HT1080NT lethal	DT40 TDP1 CPT
O=C(CNC(=O)c1ccc2c(c1)OCO2)N/N=C(Br)/C=C/c1ccccc1	7.3µM*	15µM*	-10%	-61*	u	2.6µM*
COc1ccc(-c2csc3ncnc(Cl)c23)cc1	u	-13%	-1%	-29	-21%	u
Cc1cc(C)c2[nH]c(=O)c(CN(CC3CCCO3)C(=O)c3cnccn3)cc2c1 (stereo not given)	-27%	-5%	-2%	0	2%	0%
Cc1nn(-c2ccc(Cl)cn2)c2c1C(=O)CC(C)(C)C2Br (stereo not given)	u	5%	-20%	3	5%	u
CC1Cc2cc(/C(O)=C3/C(=O)C(=O)N(CCCN4CCOCC4)C3c3ccc(C(C)C)cc3)ccc2O1 (stereo not given)	14%	-3%	0%	15	-1%	-13%
COC(=O)c1cc(NC(=O)Cn2ncc3c([nH]c4ccccc43)c2=O)cc(C(=O)OC)c1	1%	x	x	x	x	8%
Cc1ccc(S(=O)(=O)c2nnn3c2nc(N2CCN(c4cccc(C)c4C)CC2)c2ccccc23)cc1C	0%	x	x	x	x	-8%
CCCS(=O)(=O)Nc1cc(-c2cn3ccc(C)cc3n2)ccc1C	u	x	x	x	x	-7%
CNC(C)C#Cc1ccc2oc3cccc(OC)c3c(=O)c2c1 (stereo not given)	u	9%	u	0	9%	u
CC(=O)N(Cc1ccc2c(c1)OCO2)Cc1cc2ccc(C)cc2nc1-c1cccc(C)c1	0.46µM*	x	x	x	x	u
CCCCN=c1scc(-c2ccc3c(c2)NC(=O)CO3)n1N=C1CCCC1	23µM*	u	x	u	u	13µM*
CCOC(=O)c1c(NC(=O)C2=C(C)NC(=S)NC2c2ccc(C)cc2)sc(C)c1C (stereo not given)	13µM*	-30%	-7%	-76*	u	u
Cc1cc(-n2c(C)nc3ccccc3c2=O)ccc1NC(=O)c1ccc(C)c([N+](=O)[O-])c1	5.2µM*	x	x	x	x	7.3µM*
O=C1NC(c2ccccc2)=C(c2ccc3ccccc3n2)C(c2ccc(F)cc2)N1 (stereo not given)	u	-16%	-5%	-23	-15%	u
CCn1cc(C(=O)O)c(=O)c2cc(F)c(N3CCN(C(=S)Nc4ccccc4OC)CC3)cc21	u	-2%	0%	-16	0%	-18%
CN1CCCCCC1=Nc1ccc([N+](=O)[O-])cc1	-17%	1%	2%	2	-2%	-5%
N#CC1(C#N)[C@@H](C(=O)C23CC4CC(CC(C4)C2)C3)C12CCOCC2	-21%	18%	-1%	-1	16%	-28%
CCC(C)NCCC(=O)Nc1ccc(Cl)c(S(=O)(=O)Nc2ccc(Cl)cc2)c1 (stereo not given)	u	15µM*	1%	-51*	u	u
